BRCA1 expr act: qHTS Assay to Identify Small Molecule Activators of BRCA1 Expression; MCF7-BRCA1-FFLuc reporter, luminescence, 48 h; response scale: scaled: vehicle 0%, 10 µM genistein 100%; Potency, µM (titrated, usually from 46.1 µM), usual class: activators; actives 1.1% (n = 380,000); AID 624202, 2012; also: nearly all actives have a fitted effect of over 80% in size
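Compounds are tested at multiple concentrations on MCF7 BRCA1-luciferase reporter cells seeded at 2000 per well; after 48 h, a single luminescence end-point is taken and curves fitted to the normalized data.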
Tb PFK block: qHTS Assay to Find Inhibitors of T. brucei phosphofructokinase | ATP-dependent 6-phosphofructokinase (Trypanosoma brucei brucei), O15648 | Potency, µM (series often up to 57.5 µM), actives largely listed as inhibitors | actives 0.17% (n = 330,000) | T. brucei PFK, ADP-Glo luminescence | AID 485367, 2010; also: nearly all actives have a fitted effect of over 60% in size
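In TEA buffer at pH 8.0 with 5 mM MgCl2, enzyme (1.25 nM) converted F6P (0.5 mM) and ATP (0.1 mM) for 45 min at room temperature. ADP product was read by luciferase luminescence.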
VDR inhibitor: Inhibitors of the vitamin D receptor (VDR): qHTS | Vitamin D3 receptor (Homo sapiens), P11473 | VDR-SRC2-3 peptide fluorescence polarization, 2 h | Potency, µM, actives largely listed as inhibitors | actives 0.93% (n = 400,000) | AID 504847, 2011
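Compounds are added to VDR with labelled SRC2-3 coactivator peptide and held 2 h at room temperature. Inhibition of the VDR–peptide interaction is then read as a change in fluorescence polarization.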
PLK1 PBD block: qHTS for Inhibitors of PLK1-PDB (polo-like kinase 1 - polo-box domain): Primary Screen; Potency, µM, usual class: inhibitors; Plk1 PBD binding of FITC phosphopeptide, fluorescence polarization; Serine/threonine-protein kinase PLK1 (Homo sapiens), P53350; actives 2.8% (n = 360,000); also: series mostly up to about 57 µM; nearly all actives have a fitted effect of over 65% in size
Target sequence (P53350 whole entry, looked up, the tested form may be a part): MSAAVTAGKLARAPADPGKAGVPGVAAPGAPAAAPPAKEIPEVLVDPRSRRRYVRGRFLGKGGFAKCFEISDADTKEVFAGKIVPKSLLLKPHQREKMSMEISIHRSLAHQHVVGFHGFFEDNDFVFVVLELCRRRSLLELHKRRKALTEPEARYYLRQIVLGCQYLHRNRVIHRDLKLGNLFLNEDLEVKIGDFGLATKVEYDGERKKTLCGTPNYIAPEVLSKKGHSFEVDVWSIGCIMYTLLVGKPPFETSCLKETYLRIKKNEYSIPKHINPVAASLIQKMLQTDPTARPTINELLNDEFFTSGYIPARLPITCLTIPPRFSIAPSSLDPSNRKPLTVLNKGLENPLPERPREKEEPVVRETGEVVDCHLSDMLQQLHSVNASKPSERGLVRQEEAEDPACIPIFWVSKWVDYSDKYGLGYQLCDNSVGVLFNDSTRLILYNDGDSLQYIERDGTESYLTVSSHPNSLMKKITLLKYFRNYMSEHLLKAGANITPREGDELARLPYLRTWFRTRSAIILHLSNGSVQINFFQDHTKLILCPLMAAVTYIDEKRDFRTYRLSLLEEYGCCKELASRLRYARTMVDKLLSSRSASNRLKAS
Hits are given with their value; 0 = inactive; ? = inconclusive; - = not tested or not shown; ! = a repeat was not active. In the library only some 3.9% were active in any assay of this set; here they are far more common. Calls follow the shape of the dose curve; as a rule, active = well fitted curve in the direction sought with a large enough effect; inconclusive = small, poorly fitted or top-dose-only effect, or another doubt; inactive = no such curve, though single readings can be large; an effect the other way counts as inactive or inconclusive.

SMILES	BRCA1 expr act	Tb PFK block	VDR inhibitor	PLK1 PBD block
CCCc1ccc(/C=C2\C(=O)c3ccccc3C(O)=C2C(=O)OCC)cc1	-	0	-	-
CCN(CC)CCC(=O)N1C/C(=C/c2ccccc2)C(=O)/C(=C\c2ccccc2)C1	0	-	45µM	0
COc1ccccc1/C=C1/C(=O)ON=C1C	0	0	50µM	4.7µM
COc1cccc(NS(=O)(=O)c2ccc3c(c2)n(C)c(=O)n3C)c1	-	-	0	-
S=C(c1ccc(-c2ccc(Br)cc2)o1)N1CCOCC1	?	0	?	?
Cn1cc(Cl)c(C(=O)NNC(=S)NCc2ccco2)n1	0	0	?	27µM
COc1ccc(/C=C2\COc3ccccc3C2=O)c(OC)c1	0	0	?	0
Cc1cc(C)c(NC(=O)CN(C)C(=O)c2ccc(OCc3ccccc3)cc2)c(C)c1	0	0	0	0
CCC(C)c1ccccc1OCCn1c(CCNC(=O)C2CCCCC2)nc2ccccc21 (stereo not given)	0	-	0	-
CC(C)Oc1ccc(CNC(=O)c2ccccc2NC(=O)c2nsc3ccccc23)cc1	-	-	0	-
COc1ccc(CCNC(=O)CCCCn2c(=O)c3ccccc3n(CC(=O)Nc3ccc(C)cc3C)c2=O)cc1OC	0	-	?	-
CCCCCCNc1ccc(/C=C/c2ccnc3ccccc23)cc1	0	-	-	-
COc1ccc(OC)c(C2=NS(=O)(=O)N(C)C(C(=O)Nc3cccc(C(C)=O)c3)=C2)c1	0	0	?	19µM
Nc1cc(C(=O)O)c(N)c2c1C(=O)c1ccccc1C2=O	0	0	8.91µM	18.9µM
O=C(c1ccccc1)N1N=C(c2ccco2)CC1c1cccs1 (stereo not given)	0	0	0	21.2µM
S=C(NCc1ccco1)Nc1ccc(Cl)cc1Cl	7.9µM	0	0	0
COc1ccc(CCn2c3c(c(=O)[nH]c2=S)CN(Cc2ccccc2)CN3)cc1OC	0	-	89µM	-
CCOC(=O)C(NC(C)=O)(Nc1ccc(S(=O)(=O)Nc2nccs2)cc1)C(F)(F)F (stereo not given)	0	0	0	0
C=CCNc1ncnc2c1cnn2-c1ccc(Cl)cc1	?	0	?	21µM
Cc1ccc(NC(=O)c2c(C)oc3c2C2=NCCN2C=N3)cc1F	0	-	0	-
Cn1ccnc1SCC(=O)Nc1ccc2nc(SCC(=O)NC3CC3)sc2c1	3.5µM	0	0	0
O=C(Nc1ccc(Cl)cc1)OCCN1CCOCC1	0	-	0	0
COc1ccc(-c2cn(Cc3ccc(C(N)=O)cc3)c(-c3ccncc3)n2)cc1	4.5µM	0	0	0
O=C(NCc1ccc(Cl)nc1)c1csc([C@@H]2C[C@H](O)[C@@H](CO)O2)n1	0	-	-	0
COc1cccc(NC(=O)N(C)C[C@H]2Oc3ncc(Br)cc3C(=O)N([C@H](C)CO)C[C@H]2C)c1	0	-	-	0
SMILES	BRCA1 expr act	Tb PFK block	VDR inhibitor	PLK1 PBD block
CC1(C)CC(=O)C(C(c2ccc(F)cc2)C2C(=O)CC(C)(C)CC2=O)C(=O)C1	0	0	0	0
Clc1ccc(-c2nc3ccccc3[nH]2)cn1	0	0	0	0
O=C(NC1CCCCC1)Sc1ccc(Cl)cc1	0	0	22µM	2.7µM
O=[N+]([O-])c1ccc2nc(CCCO)[nH]c2c1	0	0	0	0
Nc1nonc1-n1nnc(C(=O)N/N=C/c2cccc(F)c2)c1CN1CCCC1	0	-	0	0
O=C(N/N=C1\CCCc2ccccc21)c1ccccc1Cl	10µM	0	0	0
CCOc1ccc(N2C(=O)c3ccccc3C2O)cc1 (stereo not given)	6.31µM	0	0	0
CN1CCC(=NNC(=O)C(=O)Nc2cccc(Br)c2)CC1	0	0	71µM	12µM
S=C(NCc1ccco1)Nc1ccc(Br)cc1Cl	10µM	0	0	0
COc1cccc(C2=NOC(C(=O)Nc3ccccc3SC)C2)c1 (stereo not given)	0	0	0	29.9µM
C=CCNc1nnc(SC2CC(=O)N(c3ccc(OC)cc3)C2=O)s1 (stereo not given)	0	0	0	27µM
COc1ccc(Br)cc1C(=O)NC(=S)Nc1ccc(Cl)c(C(=O)O)c1	0	0	0	12µM
Cc1ccc(NC(=O)/C(C#N)=C(\N)C(Cl)(Cl)Cl)nc1	?	0	?	24µM
COc1ccsc1NC(=O)OCc1ccc(Cl)cc1	12.6µM	0	0	0
O=C(CCCN1CCOCC1)c1ccc2c(c1)OCCO2	?	0	0	0
O=C(N/N=C/C=C\c1ccco1)c1cccs1	7.1µM	0	0	0
Clc1ccc(COc2ccccc2-c2ccnc3ncnn23)cc1	11.2µM	0	0	0
CCC(C)C(NC(=O)C1CCC(C)CC1)C(=O)Nc1ccc(OC)cc1 (stereo not given)	0	0	?	30µM
COc1cc2c(cc1OC)C(Nn1cnnc1)=NC1(CCCC1)C2	0	0	0	0
N#CC1=C(N)N(c2ccc(F)cc2)C2=C(C1c1ccc(O)cc1)S(=O)(=O)CC2 (stereo not given)	0	?	0	15µM
CCN(CC)c1ccc(/C=C2/SC(=O)N(C(C)C)C2=O)o1	0	0	32µM	0
Cc1cc(C(=O)COC(=O)c2ccc(Cl)c(S(N)(=O)=O)c2)c(C)n1C1CC1	11µM	0	0	0
O=c1c(-c2cccs2)nc2cnc(N3CCOCC3)nc2n1CCc1ccccc1	-	-	0	-
CN1CCN(C2=C(Cl)C(=O)N(c3ccc(Cl)c(Cl)c3)C2=O)CC1	0	0	?	27µM
COc1cccc2sc3cc(NCc4ccc(C)o4)ccc3c(=O)c12	0	0	89µM	0
SMILES	BRCA1 expr act	Tb PFK block	VDR inhibitor	PLK1 PBD block
CNc1cncc(-c2cccc(O)c2)n1	0	-	-	0
CC(=O)Nc1c(C)nn(-c2ccccc2)c1N1CCC(C(=O)Nc2ccccc2C(F)(F)F)CC1	-	-	0	-
Cc1c(C(=O)N(C)C)sc2nc(-c3ccccn3)[nH]c(=O)c12	0	0	0	0
COC(=O)c1sc(N2C(=O)C(O)=C(C(=O)c3ccc(C)o3)C2c2ccco2)nc1C (stereo not given)	0	0	0	30µM
O=C(Cn1cc(COc2cc(F)cc(F)c2)nn1)c1ccc(O)cc1	0	-	0	0
CC(CSc1n[nH]c(=S)s1)c1ccccc1 (stereo not given)	0	-	0	?
CNC(=O)C(=O)Nc1nc(C23CC4CC(CC(C4)C2)C3)cs1	0	0	0	29.9µM
CCOCCCNC(=O)c1ccc2c(c1)ncn2-c1ccccc1OC	0	0	0	0
CCCCN(C=O)c1c(CC)nc2ccc(C(=O)N3CCN(S(=O)(=O)CC)CC3)cn12	0	-	-	0
CC(=O)n1nc(-c2ccc(C)cc2)nc1NCc1ccco1	5.01µM	0	?	0
N#CCC(=O)N/N=C\c1ccccc1OC/C=C/c1ccccc1	2.51µM	0	0	0
